The text below walks through data of PubChem BioAssay.

A short description of test [1]: compound effects on lung adenocarcinoma cell viability – A549, calcein-AM fluorescence, 48 h, basal, profiling panel (AID 1162). Also: test concentration not given here. The conditions noted are these: higher = more signal.
Test [2] is described as follows: compound effects on differentiated 3T3-L1 adipocyte viability – cell-based, 3T3-L1 adipocytes, calcein-AM fluorescence, 48 h, basal, profiling panel (AID 1163). Also: test concentration not given here. As to conditions: 3T3-L1 adipocytes viability, higher = more signal.
Test [3] can be described thus: compound effects on hepatocellular carcinoma cell viability – HepG2, calcein-AM fluorescence, 48 h, basal, profiling panel (AID 1164). Also: test concentration not given here. The conditions noted are these: higher = more signal.
Test [4] can be described thus: compound effects on multiple myeloma cell viability – MM1S, calcein-AM fluorescence, 48 h, basal, profiling panel (AID 1165). Also: test concentration not given here. The conditions noted are these: higher = more signal.
Test [5] is described as follows: calcein-AM signal in unstimulated myeloma cells – cell-based, calcein-AM fluorescence, 48 h, PK04 Diversity Set, profiling panel (AID 1166).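 Also: cells grown under basal conditions without added stimulus; test concentration not given here.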 The conditions noted are these: RPMI8226 myeloma viability, higher = more signal.
Test [6] in a line: JC-1 mitochondrial signal, unstimulated HepG2 cells – cell-based, JC-1 fluorescence, 24 h, 100 nL compound, profiling panel (AID 1167). Also: test concentration not given here. As to conditions: HepG2 mitochondrial potential, higher = more signal.
A short description of test [7]: JC-1 mitochondrial signal, unstimulated adipocytes – cell-based, JC-1 fluorescence, 3T3-L1 adipocytes, 24 h, 100 nL compound, profiling panel (AID 1168). Also: test concentration not given here. The conditions noted are these: JC-1 mitochondrial fluorescence, higher = more signal, called active from +8 up or from −8 down.
Test [8] in a line: JC-1 mitochondrial signal, unstimulated myeloma cells – cell-based, JC-1 fluorescence, RPMI8226, 24 h, 100 nL compound, profiling panel (AID 1169). Also: test concentration not given here. As to conditions: JC-1 mitochondrial potential fluorescence, higher = more signal.
Test [9] in a line: JC-1 mitochondrial signal, unstimulated MM1S myeloma – cell-based, JC-1 fluorescence, 24 h, 100 nL compound, profiling panel (AID 1170). Also: test concentration not given here. The conditions noted are these: MM1S mitochondrial potential, higher = more signal.
A short description of test [10]: resazurin metabolic signal in A549 cells – cell-based, resazurin fluorescence, 24 h, PK04 Diversity Set, profiling panel (AID 1171). Also: test concentration not given here. As to conditions: A549 viability, higher = more signal, called active from +8 up or from −8 down.
A short description of test [11]: resazurin metabolic signal in HepG2 cells – cell-based, resazurin fluorescence, 24 h, PK04 Diversity Set, profiling panel (AID 1172). Also: test concentration not given here. As to conditions: HepG2 viability, higher = more signal. On the technique in general: Alamar Blue is a resazurin reagent that responds to reducing activity.
Test [12] in a line: budding yeast growth changes without added modifier – OD600, strain BY4716, 24 h, basal condition, primary screen (AID 1173). As to conditions: S. cerevisiae BY4716 growth, OD600, 24 h; higher = more signal, called active from +8 up or from −8 down.
Test [13] is described as follows: viability profiling in MM1S myeloma cells – cell-based, resazurin fluorescence, basal, 24 h, PK04 Diversity Set, profiling panel (AID 1174). Also: test concentration not given here. As to conditions: higher = more signal, called active from +8 up or from −8 down.
The target of test [14] is Dihydroorotate dehydrogenase (quinone), mitochondrial (Plasmodium falciparum (isolate 3D7)) (UniProt Q08210). In words: inhibition of P. falciparum DHODH – biochemical, C-terminal His tag, absorbance 600 nm, primary screen (AID 1175).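 Also: recombinant parasite enzyme with a five histidine tag at its C terminus; test concentration not given here.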 The conditions noted are these: PfDHODH enzyme, DCIP absorbance 600 nm; higher = more signal, called active from +8 up or from −8 down.
Chain of Dihydroorotate dehydrogenase (quinone), mitochondrial (Plasmodium falciparum (isolate 3D7)) (Q08210 whole entry, looked up): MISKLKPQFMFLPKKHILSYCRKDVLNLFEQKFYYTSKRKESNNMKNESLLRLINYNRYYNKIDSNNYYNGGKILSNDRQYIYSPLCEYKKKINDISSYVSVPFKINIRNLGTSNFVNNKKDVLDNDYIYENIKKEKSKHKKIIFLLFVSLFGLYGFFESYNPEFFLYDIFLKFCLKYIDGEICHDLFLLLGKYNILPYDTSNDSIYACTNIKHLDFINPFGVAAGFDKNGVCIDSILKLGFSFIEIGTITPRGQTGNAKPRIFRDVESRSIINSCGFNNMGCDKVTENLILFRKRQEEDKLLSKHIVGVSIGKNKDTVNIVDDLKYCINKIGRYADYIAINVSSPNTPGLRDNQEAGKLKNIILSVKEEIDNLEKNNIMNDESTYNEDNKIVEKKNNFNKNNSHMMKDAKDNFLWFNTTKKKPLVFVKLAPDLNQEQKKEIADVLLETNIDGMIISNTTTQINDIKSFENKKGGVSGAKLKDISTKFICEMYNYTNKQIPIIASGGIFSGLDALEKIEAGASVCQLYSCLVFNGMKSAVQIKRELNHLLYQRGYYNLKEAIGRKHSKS
Test [15] is described as follows: inhibition of PAO1 biofilm formation – strain PAO1, LB-PBS medium, absorbance 600 nm, primary screen (AID 1176). Also: test concentration not given here. The conditions noted are these: P. aeruginosa PAO1 growth/biofilm, A600, 12 h; higher = more signal.
Test [16] can be described thus: growth modulation of vineyard yeast isolate – strain RM11-1a, OD600, basal, 24 h, primary screen (AID 1177).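 Also: cultures grown under basal conditions with no added stressor; test concentration not given here.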 As to conditions: S. cerevisiae RM11-1a growth, OD600, 24 h; higher = more signal, called active from +8 up or from −8 down.
A short description of test [17]: growth of efflux-deficient E. coli DRC39 – strain DRC39, OD650, 24 h, E. coli filamentation inducers, primary screen (AID 1178).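 Also: growth measured as culture turbidity by optical density at 650 nm; test concentration not given here.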 The conditions noted are these: E. coli DRC39 acrAB, higher = more signal, called active from +8 up or from −8 down.
The nature of test [18]: growth of efflux-deficient E. coli DRC39 – strain DRC39, OD650, 48 h, E. coli filamentation inducers, primary screen (AID 1179).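 Also: screen aims at cell division blockers that make cells filament.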 As to conditions: E. coli DRC39 delta-acrAB growth, higher = more signal, called active from +8 up or from −8 down.
Test [19] in a line: viability profiling in RPMI8226 myeloma cells – cell-based, resazurin fluorescence, basal, 24 h, PK04 Diversity Set, profiling panel (AID 1180).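 Also: RPMI8826 multiple myeloma cell line at 5000 cells per well; test concentration not given here.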 As to conditions: higher = more signal.
For test [20], the target named is E3 ubiquitin-protein ligase XIAP (Homo sapiens) (UniProt P98170). In words: small molecules binding XIAP protein – biophysical, small-molecule microarray, fluorescence 635 nm, primary screen (AID 1181).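 Also: score merges 667 nm emission and signal to noise over triplicate slides.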 The conditions noted are these: higher = more signal.
Chain of E3 ubiquitin-protein ligase XIAP (Homo sapiens) (P98170 whole entry, looked up): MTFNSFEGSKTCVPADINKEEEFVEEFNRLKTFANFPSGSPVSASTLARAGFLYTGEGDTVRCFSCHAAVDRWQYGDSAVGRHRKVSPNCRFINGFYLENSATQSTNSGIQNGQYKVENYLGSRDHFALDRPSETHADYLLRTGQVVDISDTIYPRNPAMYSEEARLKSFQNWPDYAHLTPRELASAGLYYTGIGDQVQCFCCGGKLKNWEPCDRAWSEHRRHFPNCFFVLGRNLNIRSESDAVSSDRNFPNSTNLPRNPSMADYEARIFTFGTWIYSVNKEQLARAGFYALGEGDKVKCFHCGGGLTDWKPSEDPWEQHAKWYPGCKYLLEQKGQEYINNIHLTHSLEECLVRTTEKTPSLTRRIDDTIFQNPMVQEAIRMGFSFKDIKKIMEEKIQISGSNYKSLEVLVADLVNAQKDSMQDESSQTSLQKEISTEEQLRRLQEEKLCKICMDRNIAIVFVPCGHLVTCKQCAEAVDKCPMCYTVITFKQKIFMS

SMILES strings stand for the structures. “And” between values parts separate entries of the source, which are not always exact repeats. Identical values can stand only once. The source holds several records for some structures; these can differ, active in one and inactive in another. The source made the active and inactive calls. Unless noted, no rule for the calls is given here.

In the case of `CO[C@H]1COC(=O)[C@H](C)NC(=O)CC=C[C@@H](C)[C@H](OC)COC(=O)CC=C[C@@H]1C`, the z-score in test [1] is 1.51; in test [2], 0.459; in [3] it was 0.235; in test [4] it was 0.0144; in [5], 0.417; in test [6] it was 0.573. Besides, the z-score was 0.156 (inactive) in test [7]; 0.56 in test [8]; 1.04 in test [9]; 0.74 (inactive) in test [10]; 0.322 in test [11]; 0.278 (inactive) in test [12]. For the same compound, the z-score is 0.845 (inactive) in test [13]; -0.519 (inactive) in test [15]; 1.18 (inactive) in test [16]; 0.901 (inactive) in test [17]; -0.959 (inactive) in [18]; 0.636 in test [19]. In addition, the composite z-score is 0.804 (inactive) in [14] and 0.234 in test [20].
As for `C=C[C@@H](OC)[C@H](O)c1ccc(O)c(F)c1`, the z-score in test [1] is 0.29 and -0.115; in test [2], -0.625 and 0.478; in test [3] it was -0.232 and 0.531; in test [4], 0.204 and 0.115; in test [5] it was 0.296 and 1.08; in test [6], -0.242 and 0.559. For the same compound, the z-score in test [7] is 0.0698 (inactive) and -0.132 (inactive); in [8] it was 0.498 and -0.363; in test [9], 0.724 and -0.819; in test [10], -0.0191 (inactive) and -0.71 (inactive); in test [11], 0.097 and -0.0575; in [12], -8.11 (active) and -7.12 (inactive). The z-score in [13] is 0.0746 (inactive) and 0.161 (inactive); in test [15], 0.826 (inactive) and 0.143 (inactive); in test [16], 1.17 (inactive) and -1.07 (inactive); in test [17], 0.407 (inactive) and 0.707 (inactive); in [18], 0.27 (inactive) and 0.965 (inactive); in test [19] it was -0.0761 and 0.295. For the same compound, the composite z-score in [14] was 0.789 (inactive) and -1.04 (inactive); in test [20] it was -0.195 and 0.0027.
For the compound `CO[C@@H]1COC(=O)CC=C[C@H](C)COC(=O)[C@H](C)NC(=O)CC=C[C@H]1C`, the z-score was 0.158 in [1]; 0.31 in test [2]; 0.46 in [3]; 0.122 in [4]; 0.353 in test [5]; 1.04 in test [6]. Also, the z-score was 0.214 (inactive) in [7]; -0.0124 in test [8]; 0.955 in test [9]; 0.162 (inactive) in test [10]; 0.496 in test [11]; 0.699 (inactive) in test [12]. Further, the z-score in test [13] was 0.859 (inactive); in test [15], -0.531 (inactive); in test [16] it was 1.25 (inactive); in test [17] it was 0.365 (inactive); in test [18], -0.896 (inactive); in test [19] it was 0.74. For the same compound, the figures for the composite z-score in test [14] and in test [20] were 1.09 (inactive) and -0.0936, respectively.
In the case of `C=CCN(CCCC)C(=O)C1N(C(C)(C)CO)C(=O)C2C(C(=O)O)C3C=CC21O3` (stereo not given), the z-score was -0.77 and -0.624 in test [1]; 0.75 and 0.349 in test [2]; 0.0674 and -0.857 in [3]; 1.09 and -0.12 in [4]; -0.539 and 0.144 in test [5]; -0.553 and -0.548 in test [6]. The z-score in test [7] is -0.134 (inactive) and 0.142 (inactive); in [8], 0.354 and 0.826; in test [9] it was -0.283 and -0.384; in test [10] it was 0.289 (inactive) and -0.11 (inactive); in test [11] it was 0.043 and 0.688; in test [12], 0.709 (inactive) and -0.0821 (inactive). Moreover, the z-score in test [13] was -0.0251 (inactive) and -0.847 (inactive); in test [15], 0.385 (inactive) and 0.0126 (inactive); in test [16], -0.902 (inactive) and -1.02 (inactive); in test [17], 0.378 (inactive) and 0.096 (inactive); in test [18], 0.0298 (inactive) and -0.182 (inactive); in [19], -0.131 and -0.803. The composite z-score in test [14] was -1.46 (inactive) and 0.0326 (inactive); in test [20], -0.162 and -0.195.
On to `COC(=O)CC=C[C@@H](C)[C@@H](CO)NS(=O)(=O)c1ccc(C)cc1`, for which the z-score in test [1] is -0.188 and 0.816; in test [2] it was -0.466 and -0.0209; in test [3], -0.252 and 0.461; in [4] it was -0.243 and 0.811; in [5], -0.101 and 0.667; in [6] it was -0.328 and 0.817. The z-score in test [7] is -0.0819 (inactive) and -0.161 (inactive); in test [8], -0.827 and 0.601; in test [9] it was -0.0943 and -0.285; in test [10], 0.827 (inactive) and -0.832 (inactive); in test [11], 0.553 and -0.369; in [12], 0.909 (inactive) and -1.39 (inactive). The z-score in [13] is 0.0323 (inactive) and -0.548 (inactive); in test [15] it was 0.013 (inactive) and 0.204 (inactive); in test [16], -0.214 (inactive) and -0.162 (inactive); in [17] it was -0.0056 (inactive) and 0.413 (inactive); in test [18], -0.214 (inactive) and 0.297 (inactive); in [19], 0.519 and -0.314. For the same compound, the composite z-score in [14] is 0.581 (inactive) and -0.0189 (inactive); in test [20], -0.275 and 0.0656.
In the case of `C=CCN(Cc1ccccc1)C(=O)C(c1cccs1)N(C(=O)/C=C\C(=O)O)c1c(Cl)cccc1CO` (stereo not given), the z-score in test [1] was -0.159 and -0.34; in [2] it was 0.036 and -0.0047; in test [3], -0.876 and -0.217; in test [4], 1.21 and 1.6; in test [5] it was 1 and -0.538; in test [6], -0.267 and -0.148. Also, the z-score in test [7] is 0.426 (inactive) and 0.223 (inactive); in test [8], -0.917 and 0.247; in test [9] it was -0.871 and -0.502; in [10] it was 0.351 (inactive) and -0.519 (inactive); in test [11] it was 0.201 and -0.418; in test [12], -0.0348 (inactive) and -0.539 (inactive). For the same compound, the z-score in [13] is 0.258 (inactive) and -0.385 (inactive); in [15], 0.165 (inactive) and -0.208 (inactive); in test [16] it was 0.0233 (inactive) and -0.276 (inactive); in test [17], 0.759 (inactive) and 0.391 (inactive); in [18], -1.34 (inactive) and 0.456 (inactive); in test [19], -0.124 and -1. Further, the composite z-score in test [14] was 0.607 (inactive) and 1.16 (inactive); in [20], -0.0172 and -0.359.
